# Test results reported in PubChem BioAssay.
# Calls of active or inactive are those of the source. Unless noted, how the calls were made is not given here.
# What was measured:
# [1] = tested on: Aerobactin synthetase IucA (Klebsiella pneumoniae); test: IucA aerobactin synthetase inhibitors, biochemical, Tocris library, absorbance (AID 1345561); details: purified IucA enzyme assay, absorbance (OD) read-out; stronger effect = lower value;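 tested at 8 µM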;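 further: 100% = enzyme without compound and 0% = no enzyme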
# [2] = sensitizers of A549 cells to miR-34 induction, primary screen, imaging, A549 dox-inducible miR-34, nuclei and caspase counts (AID 1347080;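 active means compounds whose cell count with miR-34 switched on is under 0.7 times the count with it off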); details: A549 miR-34 inducible, Hoechst nuclei count, 48 h
# [3] = viability rescue of complex I mutant cybrids, primary screen, cell-based, galactose medium, ATP luminescence (AID 1645843;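 active means z-score of at least 1.8 in each of two replicates, scored against plate mean and spread of sample wells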;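 further: positive z means more ATP and so rescue of galactose-driven cybrid death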); details: complex I mutant cybrid cells, 72 h, stronger effect = higher value
# [4] = stronger effect = lower value, cell number ratio, induced over uninduced
# [5] = measured here: relative caspase fold change +Dox/-Dox
# [6] = measured here: total cells with miR-34 induction, stronger effect = lower value
# [7] = measured here: total cells without miR-34 induction
SMILES,remaining activity [1],"fold change [2, 4]","fold change [2, 5]","cell count [2, 6]","cell count [2, 7]",z-score [3]
Cn1ccc2cc(NC(=O)Nc3cccnc3)ccc21,111% (inactive),0.984 (inactive),0.852,8400,8540,0.405 (inactive)
CCCn1c(=O)c2[nH]c(-c3ccccc3)nc2n(CCC)c1=O,113% (inactive),1.13 (inactive),0.687,4790,4230,-0.115 (inactive)
O=C(O)c1c(Sc2ccccc2)c2cc(Cl)ccc2n1Cc1ccc(Cl)cc1,122% (inactive),0.94 (inactive),1.45,6730,7160,1.25 (inactive)
CC1(C)Oc2ccc(C#N)cc2[C@H](N2CCCC2=O)[C@H]1O (racemic),116% (inactive),0.905 (inactive),1.25,8970,9900,0.155 (inactive)
c1cc2c3c(c1)c1c(n3CCNC2)CCCC1,120% (inactive),0.921 (inactive),1.32,7680,8340,-0.505 (inactive)
Cc1c[nH]c(=O)n(CCCN2CCN(c3ccccc3OCC(F)(F)F)CC2)c1=O,126% (inactive),0.952 (inactive),0.729,10000,10500,-0.38 (inactive)
O=C(Nc1ccccc1)N[C@H]1C[C@H](C(=O)O)Nc2cc(Cl)cc(Cl)c21,104% (inactive),0.916 (inactive),0.915,8670,9460,0.995 (inactive)
C/C(O)=C1/C(=O)[C@@H]2[C@H]3c4c[nH]c5cccc(c45)C[C@H]3C(C)(C)N2C1=O,119% (inactive),0.988 (inactive),1.54,6050,6130,-0.525 (inactive)
Cc1ccc(/C=C2\CNC/C(=C\c3ccc(C)cc3)C2=O)cc1,95.5% (inactive),0.9 (inactive),0.964,500,556,-0.645 (inactive)
CO[C@]12C[C@@H](COC(=O)c3cncc(Br)c3)CN(C)[C@@H]1CC1=CN(C)C3C=CC=C2C13 (some centres not stated),107% (inactive),0.94 (inactive),0.794,7700,8200,0.455 (inactive)
CCCCCN=c1ccn(Cc2ccccc2)c2ccccc12,114% (inactive),1.09 (inactive),0.778,1550,1420,-0.705 (inactive)
NC(N)=Nc1ccc(Cl)cc1,81.8% (inactive),0.948 (inactive),0.891,8620,9100,-0.49 (inactive)
